Only some compounds are listed: those with a hit (about 1.6% of all), similar ones and a draw of the others.
KCNQ2 pot = enhances the rat KCNQ2 potassium channel. B-score at 10 µM. O88943. CHO-K1 KCNQ2, FluxOR thallium flux fluorescence; stronger effect = higher value. actives 0.54% (n = 310,000);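 active = fluorescence ratio B-score at least 3 SD of library B-scores, with initial fluorescence B-score within 3 of them, cut at about 5.3 in these data; same plate scores as AID 2156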;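 note: B-score of peak minus minimum over baseline fluorescence ratio after K+ and Tl+ stimulus; positive B-score means potentiation of KCNQ2 with more thallium influx and brighter signal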
Target sequence (O88943 whole entry, looked up): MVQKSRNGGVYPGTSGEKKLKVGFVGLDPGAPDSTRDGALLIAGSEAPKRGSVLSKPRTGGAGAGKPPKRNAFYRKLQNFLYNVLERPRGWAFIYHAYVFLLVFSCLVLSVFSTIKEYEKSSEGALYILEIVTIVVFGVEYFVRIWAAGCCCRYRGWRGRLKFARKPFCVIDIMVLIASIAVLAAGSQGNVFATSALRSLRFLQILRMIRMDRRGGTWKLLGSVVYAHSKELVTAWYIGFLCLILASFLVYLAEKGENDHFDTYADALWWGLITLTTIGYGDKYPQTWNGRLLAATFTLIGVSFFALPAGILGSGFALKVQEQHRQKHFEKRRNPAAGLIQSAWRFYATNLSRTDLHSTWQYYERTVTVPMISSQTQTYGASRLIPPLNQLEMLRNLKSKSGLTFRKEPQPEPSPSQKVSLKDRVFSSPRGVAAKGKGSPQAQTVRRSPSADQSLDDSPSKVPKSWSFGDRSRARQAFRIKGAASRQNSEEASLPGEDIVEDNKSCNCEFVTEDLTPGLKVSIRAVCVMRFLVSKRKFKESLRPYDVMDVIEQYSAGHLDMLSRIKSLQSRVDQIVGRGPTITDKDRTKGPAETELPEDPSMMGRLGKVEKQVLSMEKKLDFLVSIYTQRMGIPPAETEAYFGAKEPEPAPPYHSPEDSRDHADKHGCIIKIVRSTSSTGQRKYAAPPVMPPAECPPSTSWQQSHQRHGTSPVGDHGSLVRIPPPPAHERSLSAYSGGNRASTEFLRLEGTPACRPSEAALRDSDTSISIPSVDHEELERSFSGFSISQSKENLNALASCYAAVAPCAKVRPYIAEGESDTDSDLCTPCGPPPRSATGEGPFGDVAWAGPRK
KCNQ2 inh = inhibitors of rat KCNQ2 potassium channel | O88943 | B-score at 10 µM | actives 1.1% (n = 310,000) | CHO-K1 KCNQ2, FluxOR thallium flux, 20 min; stronger effect = lower value;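 active = fluorescence ratio B-score at most minus 3 library SDs, with starting brightness B-score within 2 library SDs, cut at about -5.5 in these data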
* marks the source's active call; other numbers are inactive results; i = inactive; x = no result shown.

SMILES	KCNQ2 pot	KCNQ2 inh
COC(=O)c1sccc1NC(=O)Nc1ccc(C(C)=O)cc1	x	i
O=S(=O)(c1ccc(Cl)cc1)N1CCN(S(=O)(=O)N2CCCCCC2)CC1	x	i
COc1ccc(C(=O)c2ccc(Cl)cc2)cc1	0.7	i
COc1ccc(C(=O)N2c3ccccc3C=CC2C#N)cc1 (stereo not drawn)	0.44	i
Cc1cccc(C)c1NC(=S)NC(C)CCc1ccccc1 (stereo not drawn)	x	i
COCc1cc(Sc2ccc(Br)cc2)nc(-c2ccccc2)n1	x	i
CCc1ccc(NC(=O)c2cccc(C(=O)Nc3ccc(CC)cc3)n2)cc1	0.46	i
COc1ccc(/C=N/Nc2nc(N3CCCC3)nc(N3CCCC3)n2)cc1O	-6.3	-6.3*
COC(=O)C1CN(C(=O)COc2ccc(Cl)cc2C)c2ccccc2O1 (stereo not drawn)	-7	-7*
O=C(O)CCCC(=O)N1CC(=O)Nc2ccccc21	1.7	i
CCOc1ccccc1CNCc1ccc(C(=O)O)cc1	x	i
Nc1cccc(P(=O)(c2ccccc2)c2ccccc2)c1	x	i
COc1cc(-c2cc(C(=O)Nc3ccc(S(N)(=O)=O)cc3)c3ccccc3n2)cc(OC)c1OC	x	i
O=C(Nc1ccc(F)cc1)c1sc(Cl)nc1-c1ccccc1	x	i
COc1ccccc1NC(=O)/C(C#N)=C/c1cccnc1	x	i
O=C1CCCC(O)=C1C(C#Cc1ccccc1)C1=C(O)CCCC1=O	-6.5	-6.5*
CN(Cc1ccccc1)S(=O)(=O)c1csc(C(N)=O)c1	x	i
COc1ccc(C(C(=O)NC2CCCC2)N(C(=O)c2snc(-c3ccc(F)cc3)c2N)c2ccc(OC)cc2)cc1 (stereo not drawn)	-5.7	-5.7*
COc1ccccc1OCC(O)Cn1nc(C)cc1C (stereo not drawn)	x	i
O=C(CCCc1ccccc1)Nc1ccnn1C1CCN(Cc2ccccn2)CC1	6.4*	i
O=[N+]([O-])c1ccc(C2CCCC/C2=N/OCc2ccc(F)cc2)c([N+](=O)[O-])c1 (stereo not drawn)	x	i
O=C(NCc1cccnc1)/C(=C/c1ccc(-c2ccc(Cl)cc2)o1)S(=O)(=O)c1ccccc1	-6.2	-6.2*
NC(=NCCc1ccccc1)NC(=O)c1cc(Cl)ccc1O	x	i
O=C(NCc1ccccc1Cl)c1cnccc1C(F)(F)F	7.4*	i
O=C(NC1CCCC1)c1ccc2c(c1)N(Cc1ccc(F)cc1)CCS2	-6.4	-6.4*
SMILES	KCNQ2 pot	KCNQ2 inh
Cc1ccc(C(=O)c2nccn2C)cc1C	0.02	i
Cc1ccc(NC(=O)c2cccc(C(=O)Nc3ccc(C)c(C)c3)n2)cc1C	-6.4	-6.4*
Cc1ccc(S(=O)(=O)C2(C(=O)N3CCN(c4ccccc4F)CC3)CC2)cc1	x	i
COC(=O)c1ccc(CNC(=O)C2CCC(=O)N(C3CCCCCC3)C2)cc1 (stereo not drawn)	x	i
CN1C2CCC1CC(NC(=O)c1cc(Cl)cc3[nH]cnc13)C2 (stereo not drawn)	1	i
O=C(Cc1ccccc1)Nc1cccc(N2C(=O)C=CC2=O)c1	1.5	i
CCNS(=O)(=O)c1ccc(C(=O)OCc2cc(=O)oc3cc(OC)ccc23)cc1	x	i
O=C(COC(=O)c1ccc2c(c1)C(=O)N(Cc1ccco1)C2=O)NCC(F)(F)F	x	i
CCC1(c2ccc(Cl)cc2)NC(=S)N(c2ccccc2)N1 (stereo not drawn)	11*	i
CC1CCN(c2nnc(-c3ccccc3)c3ccccc23)CC1	-5.8	-5.8*
CN(C)/C=C(\C#N)C(=O)c1cccc(Oc2ccc(Br)cc2)c1	x	i
O=c1c2c(-c3cccs3)csc2ncn1/N=C/c1ccccn1	x	i
COc1cccc(NC(=O)C2CCCCC2)c1	4.5	i
Cc1cccc(NCc2cccc3ccccc23)n1	-5.9	-5.9*
CCc1ccc(NC(=S)N(CCCN2CCOCC2)Cc2ccco2)cc1	6.6*	i
COc1ccccc1CCNC(C)CCc1ccc(O)cc1 (stereo not drawn)	x	i
CC(C)CC(NC(N)=O)C(=O)NCCc1ccc(Cl)cc1 (stereo not drawn)	x	i
CCCNC(=S)Nc1ccc(Br)cc1	2.3	i
COCC(CN1CCN(C2=NS(=O)(=O)c3ccccc32)CC1)OC(=O)c1ccccc1 (stereo not drawn)	x	i
O=C(CSc1ccc2nnc(CCNC(=O)c3ccccc3)n2n1)Nc1ccc(F)cc1F	x	i
Cc1cccc(NC(=O)CSCc2c(C)noc2C)c1C	0.82	i
COc1cc(/C=N/NC(=O)C2CCN(CC(O)COCc3ccccc3)CC2)ccc1O (stereo not drawn)	0.05	i
COc1ccc(CC(=O)Nc2ccccc2N2CCCC2)cc1OC	0.83	i
CCC(=O)c1ccc(OCC(=O)NC2(C#N)CCCCC2)cc1	x	i
Cc1ccc(NCc2nc3ccccc3n2C)c(C)c1	-6.6	-6.6*
SMILES	KCNQ2 pot	KCNQ2 inh
Cc1ccc(N(C(=O)c2csnn2)C(C(=O)NC2CCCCC2)c2ccco2)cc1 (stereo not drawn)	x	i
Cc1ccc(C(=O)NCc2ccccn2)cc1NC1=NC2CS(=O)(=O)CC2S1 (stereo not drawn)	1.6	i
COc1cc(-c2nnc(SC/C=C/c3ccccc3)n2N)cc(OC)c1OC	-5.9	-5.9*
COc1cc(C(=O)NCc2ccc(S(N)(=O)=O)cc2)ccc1OCC(=O)Nc1cccc(C(F)(F)F)c1	0.37	i
CCCCN(S(=O)(=O)c1ccccc1)S(=O)(=O)c1ccccc1	-6	-6*
CC(C)(C)C(=O)Nc1c2c(nn1-c1ccc(F)cc1)CSC2	0.03	i
O=C(Oc1cccc(/C=N/Nc2nc(Nc3ccccc3)nc(N3CCOCC3)n2)c1)c1ccco1	x	i
Cc1ccc(C)c(N(CC(=O)Nc2ccccc2C(=O)NCc2ccco2)S(=O)(=O)c2ccccc2)c1	x	i
CC(Sc1nc2sc3c(c2c(=O)n1-c1ccccc1)CCCC3)C(=O)O (stereo not drawn)	1.2	i
Cc1ccc(S(=O)(=O)N2c3ccccc3OCC2c2ccccc2)cc1 (stereo not drawn)	x	i
Cc1cccc(C(=O)N=c2sccn2C)c1[N+](=O)[O-]	0.7	i
O=C(NC(=S)N1CCc2ccccc21)c1ccccc1	14*	i
CC(C)C[C@H](NC(=O)OC(C)(C)C)c1nnc(SCc2ccccc2)o1	-6.9	-6.9*
Cc1ccc(NC(=O)c2sccc2SCc2cccc(C(F)(F)F)c2)cc1	-6.8	-6.8*
O=C(c1cc(COc2c(F)cccc2F)on1)N1CCc2ccccc2C1	0.07	i
O=C(c1ccccn1)N(Cc1ccco1)C1(C(=O)NC2CCCC2)CCCCC1	x	i
Cc1ccc(CNC(=O)NC23CC4CC(CC(C4)C2)C3)cc1	11*	i
Cc1ccc(C(=S)N2CCCCCC2)cc1	x	i
COc1ccccc1/C=C(/CC(=O)NCc1ccc(F)cc1)c1nc2ccccc2s1	-6.8	-6.8*
CCCC1=Nc2cc(C(=O)N3CCN(c4ccccn4)CC3)ccc2Sc2ccc(C)cc21	-5.7	-5.7*

Screens from PubChem BioAssay.
